Compound activity (PubChem BioAssay)
Efflux pump inh – inhibitors of Candida antifungal efflux pumps expressed in yeast | S. cerevisiae Candida pump triplex, Nile Red efflux | inhibition, % at 10 µM | 330,000 tested, 0.44% active;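 active = plate passing quality check with inhibition over a set limit, or well fluorescence over plate mean plus 4 SD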;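 note: Nile Red retained in pooled yeast measured as flow cytometry median fluorescence; 0% = buffer negative control and 100% = Enniatin B positive control; higher means more Nile Red kept so more efflux inhibition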
SUMO Mot1 rescue – blocks SUMOylation pathway, rescuing yeast Mot1-301 growth; S. cerevisiae Mot1-301 growth rescue, ATP luminescence, 38.5C; percent above DMSO median, 100 means doubled; growth rescue, % at 18.8 µM; 320,000 tested, 1% active;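 active = every valid replicate shows activation above 250% relative to neutral control wells; inactive = the rest, any valid replicate at or below 250%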;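 note: OY570 slx delta 5 strain wells were the positive control but not used for scaling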
AHR activator – activates the human aryl hydrocarbon receptor | 320,000 tested, 2.5% active | P35869 | activation, % at 5 µM | AHR-responsive luciferase reporter cells, luminescence; in the data active = activation above about 47%;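 note: 0% = vehicle wells and 100% = reference agonist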
VLA-4 inh – inhibition in a human VLA-4 binding assay; P13612; VLA-4 expressing cells, ligand binding flow cytometry; inhibition, % (about 7 µM as worked out from the volumes in the protocol); 330,000 tested, 0.2% active; in the data active = inhibition above about 50%
ALR H2O2 inh – blocks human ALR sulfhydryl oxidase activity; purified ALR, DTT oxidation, H2O2 HRP-luminol luminescence; inhibition, % (concentration not given with the values); 290,000 tested, 3.8% active; P55789;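 active = mean replicate inhibition above about 79%, with every replicate also reaching it, limit read from the data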
Target sequence (P55789 whole entry, looked up): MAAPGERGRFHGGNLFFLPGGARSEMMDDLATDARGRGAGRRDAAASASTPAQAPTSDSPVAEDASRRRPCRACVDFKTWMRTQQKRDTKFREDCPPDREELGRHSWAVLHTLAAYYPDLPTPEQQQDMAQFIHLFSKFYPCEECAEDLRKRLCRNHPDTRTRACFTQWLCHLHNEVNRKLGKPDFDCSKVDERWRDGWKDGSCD
A1 inh – inhibitors of the anti-apoptotic protein A1, read as caspase activation; caspase activation, % (no concentration beside the values); MEF A1-2A-BIM cells, Caspase-Glo 3/7 luminescence, 3 h; percent of clofoctol response, vehicle zero; AID 2462; 330,000 tested, 0.066% active;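 active = over half of replicate activation scores above 10%, or exactly half above 10 with the replicate mean above 10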
AHR act cf – human AHR activation, confirmation; shares compounds with AHR activator; human cells, AHR-responsive luciferase reporter, luminescence; activation, % at 9 µM; 2,300 tested, 87% active; in the data active = activation above about 49%;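 note: HepG2 hepatoma cells carrying a DRE-driven firefly luciferase reporter; 0% = vehicle wells and 100% = reference agonist wells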
PXR counter – counter-screen for AHR activators: human PXR activators; shares compounds with AHR activator; cell-based PXR reporter, luciferase luminescence; 2,300 tested, 88% active; AID 434939; activation, % at 11.6 µM; in the data active = activation above about 11%;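 note: human hepatoma DPX-2 cells expressing full-length human PXR; 0% = DMSO and 100% = reference agonist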
Target sequence (O75469 whole entry, looked up): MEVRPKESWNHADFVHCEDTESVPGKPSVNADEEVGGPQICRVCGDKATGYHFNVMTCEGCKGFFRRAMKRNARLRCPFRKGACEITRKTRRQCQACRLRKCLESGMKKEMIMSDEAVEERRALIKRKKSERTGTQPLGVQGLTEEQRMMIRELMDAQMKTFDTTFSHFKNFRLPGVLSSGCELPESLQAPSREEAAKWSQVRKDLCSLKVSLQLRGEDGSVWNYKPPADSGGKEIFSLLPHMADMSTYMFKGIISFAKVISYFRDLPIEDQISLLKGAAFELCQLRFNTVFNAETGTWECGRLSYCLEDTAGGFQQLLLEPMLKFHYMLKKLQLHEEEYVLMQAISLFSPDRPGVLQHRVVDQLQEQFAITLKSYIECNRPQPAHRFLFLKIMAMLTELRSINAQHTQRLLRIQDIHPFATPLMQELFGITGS
* hit, by the source's call; / = no result given. An excerpt weighted towards active compounds, which were near 7.2% of everything screened.

SMILES	Efflux pump inh	SUMO Mot1 rescue	AHR activator	VLA-4 inh	ALR H2O2 inh	A1 inh	AHR act cf	PXR counter
Cc1n[nH]c(C)c1S(=O)(=O)N1CCc2ccccc21	-0.2	/	21.4	-2.8	-4.4	0.9	/	/
COc1ccc(O)c(-c2cc(-c3ccccc3Cl)[nH]n2)c1	0.0	35.1	124.0*	-1.6	31.0	-3.6	272.6*	21.9*
Cc1ccc(Nc2ccc(-n3ccnc3)nn2)cc1C	0.2	-12.4	90.9*	-4.6	42.7	1.1	47.7*	-0.7
Fc1cccc2sc(Nc3nnc(-c4ccco4)o3)nc12	0.0	35.2	150.8*	-4.0	0.9	-5.6	121.0*	40.5*
C=CCSc1nc(C)cc2c1C(=O)OC2	-0.2	-25.6	1.6	5.3	52.6	-0.5	/	/
O=C(N/N=C/c1ccc2c(c1)OCO2)c1cccc2ccccc12	0.0	2.7	26.1	4.5	/	0.6	/	/
O=[N+]([O-])c1ccc(/C=N/N2CCCCC2)cc1	0.2	2.9	-1.4	-0.6	21.2	-5.5	/	/
COc1ccccc1NC(=O)c1ccc2c(c1)nnn2C	-0.1	-7.0	94.9*	-36.1	1.1	-0.5	74.2*	/
CCOCC(=O)NCc1ccc2c(c1)OCO2	0.1	-2.4	5.6	15.4	-2.4	2.0	/	/
O=C(O)c1cc(S(=O)(=O)Nc2ccc3c(c2)OCCO3)c(Cl)cc1Cl	-0.1	2.4	82.9*	-11.5	-13.1	-0.3	14.8	13.7*
C=C(C)c1cccc(C(C)(C)NC(=O)Nc2ccc(Cl)cn2)c1	0.0	3.4	90.8*	0.0	/	0.3	94.5*	73.4*
COc1ccc(C2=NN(C(C#N)c3ccc(OC)c(OC)c3)C(c3ccccc3)C2)cc1 (centres undefined)	0.3	1.5	106.8*	-4.9	7.1	-5.6	74.1*	21.3*
C/C(=N\Nc1nc2ccccc2s1)c1ccc2c(c1)OCO2	-0.2	-2.1	89.8*	0.1	7.2	0.3	111.8*	31.4*
CNc1c(NS(=O)(=O)c2cc(Cl)ccc2OC)c(=O)oc2ccccc12	-0.2	60.1	3.5	4.5	61.2	0.1	/	/
CCn1c2ccccc2c2cc(NC(=O)N3CCOCC3)ccc21	0.3	5.0	118.4*	-8.8	70.1	-0.1	99.0*	108.7*
COC(=O)c1ccc(C2NC(=S)N(c3ccccc3)C(C)=C2C(=O)Nc2ccccc2OC)cc1 (centres undefined)	-0.1	-12.5	0.9	29.0	9.3	0.4	/	/
COc1cccc(NC(=O)CN(C)S(=O)(=O)/C=C/c2ccccc2)c1	0.2	4.4	0.0	28.7	0.4	-0.4	/	/
Cc1cccc(NC(=O)C2CC(=O)OC23CCCCC3)c1 (centres undefined)	-0.1	-14.5	1.9	6.6	-3.6	-0.1	/	/
COc1ccc(-c2oc3ccc(-c4ccc5c(c4)OCO5)cc3c2C#CC2(O)CCCCC2)cc1	0.6	-28.9	6.6	-18.4	14.2	0.1	/	/
COc1ccc(-c2sc3cc4c(cc3c2C#CC2(O)CCCCC2)OCO4)cc1	0.1	16.9	96.3*	12.5	-21.8	-1.4	81.0*	62.6*
O=C(COc1ccc2ccccc2c1)N/N=C/C1CC=CCC1 (centres undefined)	0.0	24.6	85.1*	3.2	-5.0	-2.3	46.5	12.1*
O=C(Nc1cccc(F)c1)c1ccc(Br)o1	-0.1	-14.5	120.3*	32.9	-2.5	-0.5	67.2*	20.0*
O=C(CCC(=O)Nc1ccc(F)cc1)N/N=C/c1ccccc1O	0.2	-10.7	6.4	13.7	0.7	0.0	/	/
Cc1ccc2nc(-c3ccc(-c4cccc(Cl)c4)cc3)c(NCc3ccccc3)n2c1	0.1	-18.1	86.2*	-32.6	/	-0.3	36.7	28.0*
O=C(CSc1nnc(CNC(=O)C23CC4CC(CC(C4)C2)C3)n1-c1ccccc1)Nc1ccccc1	0.5	-20.7	3.4	10.1	/	0.5	/	/
SMILES	Efflux pump inh	SUMO Mot1 rescue	AHR activator	VLA-4 inh	ALR H2O2 inh	A1 inh	AHR act cf	PXR counter
Cc1cc(=O)oc(C)c1C(=O)Nc1ccccc1F	0.0	-10.5	-2.0	18.5	/	1.0	/	/
COc1cc(C2NC(=O)C(C#N)=C(S)N2c2ccccc2)ccc1OC(C)C (centres undefined)	0.0	-7.9	2.2	7.5	27.7	-0.1	/	/
CCCc1cc(=O)oc2cc(C)cc(OCC(=O)O)c12	0.1	-12.6	-1.0	13.1	/	-0.2	/	/
COc1cc(OC)cc(C(=O)NC2=NCCS2)c1	-0.1	-5.5	94.5*	-4.3	-3.5	0.3	100.7*	19.9*
CN(C)c1ccc(/C=C2/SC(=O)N(CCN=C3NS(=O)(=O)c4ccccc43)C2=O)cc1	-1.1	-1.1	8.0	-11.7	/	0.7	/	/
Cc1ccc(NC(=O)CSc2ccc(-c3cccnc3)nn2)cc1	0.1	-9.4	25.4	9.3	-3.1	1.1	/	/
COC(=O)C(Cc1ccccc1)NC(=O)CCNC(=O)c1ccc(Br)cc1 (centres undefined)	0.2	9.2	5.5	7.0	-7.3	0.4	/	/
Cc1ccc(-c2nc3cccnc3s2)cc1NS(C)(=O)=O	-0.4	-5.7	142.1*	-13.1	-26.2	-0.4	120.8*	37.0*
Cc1cc(C)nc(SSc2nc(C)cc(C)n2)n1	-0.2	-8.9	0.5	-5.3	/	0.6	/	/
O=C(Nc1cccc(Cl)c1)c1ccc(NCC2CCCO2)c([N+](=O)[O-])c1 (centres undefined)	0.1	-2.8	91.5*	10.1	/	-0.3	5.5	30.5*
CCN(CC)C(=O)Cn1cc(C(=O)C(=O)N2CCc3ccccc32)c2ccccc21	0.2	-8.5	97.8*	1.2	/	-0.9	88.5*	243.2*
N#Cc1ccccc1NC(=O)c1ccccc1OCC(=O)NCc1ccco1	0.0	-7.0	117.0*	15.0	-3.5	-1.3	109.5*	47.0*
CN(C)/C=N/c1sc2c(c1C#N)CCCCC2	0.4	3.7	16.1	11.4	58.5	-0.2	/	/
Cc1cccc(C(C(=O)NC2CCCCC2)N(Cc2cccnc2)C(=O)c2csnn2)c1 (centres undefined)	0.0	-10.4	-1.9	8.6	-8.2	-0.7	/	/
CC(=O)NCCNc1nc2c(-c3ccccc3)nnn2c2ccccc12	-0.2	-20.1	88.0*	8.0	6.7	-1.5	112.9*	18.6*
COc1ccc(/C=C2\SC(=Nc3ccccc3)NC2=O)cc1	0.1	130.5	/	8.4	-3.1	-0.2	/	/
CC(=O)Nc1ccc2nc(NC(=O)c3ccco3)sc2c1	-0.1	0.3	119.2*	8.9	-2.3	-8.1	65.7*	18.5*
Cc1ccc(NC(=O)c2ccc3ccccc3n2)nc1	-0.2	16.5	85.5*	16.6	-5.1	-8.2	105.8*	18.0*
